Screens (PubChem)
Compounds with a hit are over-represented: about 1.6% of the library has one in this group of screens.
eIF4H FP inh: human eIF4H binding inhibitors, primary screen, translation initiation inhibitor project, biochemical, uHTS, fluorescence polarization; inhibition, % at 35 µM; AID 2012, 2009; eIF4H fluorescence polarization binding assay; Eukaryotic translation initiation factor 4H (Homo sapiens), Q15056; 290,000 tested, 0.94% active;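 further: calls also rest on retests at 20 µM and on dose response follow-up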
PERK inh: block of dimerizer-induced PERK translation repression, primary screen, PERK inhibitor project, CHO PERK-DD cells, SEAP luminescence, HTS. Eukaryotic translation initiation factor 2-alpha kinase 3 (Homo sapiens), Q9NZJ5. CHO PERK-DD fusion, SEAP luminescence translation reporter. inhibition, % at 5.6 µM. 220,000 tested, 0.17% active. AID 1416, 2008;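 active means inhibition above the mean inhibition of all tested compounds plus 3 SD, set separately per screening campaign, cut at about 2.9% in these data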;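 further: PERK kinase domain activated by AP20187 dimerizer at 100 nM; 0% = DMSO with dimerizer and 100% = rapamycin at 8.4 µM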
PABP FP inh: PABP poly(A) RNA binding inhibitors, primary screen, biochemical, fluorescence polarization, uHTS; calls only at 35 µM; 290,000 tested, 1% active;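 further: calls also rest on retests at 20 µM and on dose response follow-up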
eIF4E 4G PPI: eIF4E–eIF4G protein interaction inhibitors, primary screen, biochemical, uHTS, TR-FRET, eIF4GI fragment; AID 782, 2007; TR-FRET eIF4E-eIF4GI(517-606) binding, 2 h; Eukaryotic translation initiation factor 4E (Mus musculus) + Eukaryotic translation …; 220,000 tested, 0.37% active; inhibition, % at 21.7 µM;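 active means inhibition above about 30%, limit read from the data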;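 further: 0% = full FRET control wells and 100% = background wells lacking eIF4GI fragment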
MLLE-PAM2 inh: inhibitors of PABP1 MLLE–PAM2 peptide binding, primary screen, biochemical, fluorescence polarization, FITC-PAM2, GST-MLLE. Polyadenylate-binding protein 1 (Homo sapiens), P11940. inhibition, % at 20 µM. 360,000 tested, 0.36% active. AID 588489, 2011; in the data active means inhibition above about 35%, passing the limit was not always enough;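 further: plate controls were DMSO wells with GST-MLLE for no effect and wells lacking GST-MLLE protein for full effect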
* marks the source's active call; other numbers are inactive results; [ ] = another dose, or the depositor's remark. Unless noted, how the calls were made is not given here.

What do the screens show for `CCN(CC)S(=O)(=O)c1cc(NC(=O)Cn2ncc(Cl)c(Cl)c2=O)ccc1C`?
eIF4H FP inh: 77; PERK inh: 1; PABP FP inh: active; eIF4E 4G PPI: 13; MLLE-PAM2 inh: -23

What do the screens show for `CC(C)N1CCc2c(sc(NC(=O)c3ccc(S(=O)(=O)N4CCOCC4)cc3)c2C#N)C1`?
eIF4H FP inh: 78*; PERK inh: 1; PABP FP inh: active; eIF4E 4G PPI: -4; MLLE-PAM2 inh: -58

What do the screens show for `CC1=C(C#N)C(=O)N(C2CCS(=O)(=O)C2)C(=O)/C1=C\c1ccco1` (centres undefined)?
eIF4H FP inh: 102*; PERK inh: 1; PABP FP inh: active; eIF4E 4G PPI: 63*

What do the screens show for `COC(=O)c1sc(NC(=O)/C=C/c2ccc(C)o2)nc1C`?
eIF4H FP inh: 95*; PERK inh: 0; PABP FP inh: inactive; eIF4E 4G PPI: 0; MLLE-PAM2 inh: 5

How did COc1cc(C2C(C#N)=C(N)OC3=C2C(=O)CC(C)(C)C3)c([N+](=O)[O-])cc1OC (centres undefined) do in these assays?
eIF4H FP inh: inconclusive; PERK inh: 1; PABP FP inh: inconclusive; eIF4E 4G PPI: 7; MLLE-PAM2 inh: 78

What do the screens show for `N#C/C(=C\c1ccc(O)c(O)c1)C(=O)Nc1cccc2ncccc12`?
eIF4H FP inh: 90*; PABP FP inh: active; MLLE-PAM2 inh: -57

Results for COCCN1C[C@@H](CO)O[C@@H](n2cnc3c(NCc4ccco4)ncnc32)C1 ?
MLLE-PAM2 inh: -8

Results for OCCOCCN1CCN(C2=Nc3ccccc3Sc3ccccc32)CC1 ?
eIF4H FP inh: -7; PERK inh: 1; PABP FP inh: inactive; eIF4E 4G PPI: 2; MLLE-PAM2 inh: -3

What do the screens show for `CCNC(=S)N1CCC(NC(=O)C2CCCCC2)CC1`?
eIF4H FP inh: -9; PERK inh: 0; PABP FP inh: inactive; eIF4E 4G PPI: -4; MLLE-PAM2 inh: -83

Results for COc1cccc(OCC(=O)NC2CCS(=O)(=O)C2)c1 (centres undefined) ?
MLLE-PAM2 inh: -8

Results for CCCn1c(N)c(C(=O)CN(C)CC(=O)Nc2c(Cl)cccc2Cl)c(=O)[nH]c1=O ?
MLLE-PAM2 inh: 0

Results for CCc1ccc(S(=O)(=O)NC(=S)NC2CCCCC2)cc1 ?
eIF4H FP inh: -14; PERK inh: 0; PABP FP inh: inactive; eIF4E 4G PPI: -5; MLLE-PAM2 inh: 43*

Results for Cc1cc(NCCCN2CCOCC2)n2c(nc3ccccc32)c1C#N ?
eIF4H FP inh: 80*; PERK inh: -1; PABP FP inh: active; eIF4E 4G PPI: -13; MLLE-PAM2 inh: -13

How did O=C1NN(c2ccccc2)C(=O)C1=Cc1ccccc1O do in these assays?
MLLE-PAM2 inh: 25

How did C=CCSc1nc(N2CCOCC2)c2c(c1C#N)CC(C)(C)N(C)C2 do in these assays?
eIF4H FP inh: 50*; PERK inh: -2; PABP FP inh: active; eIF4E 4G PPI: 0; MLLE-PAM2 inh: -4

What do the screens show for `O=C(Cn1cnnn1)Nc1cccc(S(=O)(=O)N2CCCCC2)c1`?
eIF4H FP inh: 19*; PERK inh: 0; PABP FP inh: inactive; eIF4E 4G PPI: 2; MLLE-PAM2 inh: -3

How did Cn1c(CCC(=O)O)nc2cc(S(=O)(=O)N3CCCCC3)ccc21 do in these assays?
MLLE-PAM2 inh: 39*

What do the screens show for `O=C(Nc1ccccc1C(=O)O)c1cncc(Br)c1`?
eIF4H FP inh: 0.6*; PERK inh: 1; PABP FP inh: inactive; eIF4E 4G PPI: 13; MLLE-PAM2 inh: -111

How did O=S(=O)(O)Sc1ccccc1 do in these assays?
MLLE-PAM2 inh: 35

Results for C=CCN1C(=O)/C(=C2/Sc3ccccc3N2CC)SC1=S ?
eIF4H FP inh: 44; PABP FP inh: inactive; MLLE-PAM2 inh: 0

How did COc1ccc(/C(O)=C2/C(=O)C(=O)N(CC3CCCO3)C2c2ccc(O)c(OC)c2)cc1 (centres undefined) do in these assays?
eIF4H FP inh: active; PERK inh: 0; PABP FP inh: active; eIF4E 4G PPI: -1; MLLE-PAM2 inh: 17

Results for CCOC(=O)c1ccc(NC(=O)c2cc3c(s2)CCC3)cc1 ?
eIF4H FP inh: -9; PERK inh: 0; PABP FP inh: inactive; eIF4E 4G PPI: 4; MLLE-PAM2 inh: -1

How did Cc1ccc(CNC(=O)c2ccc(Br)o2)cc1 do in these assays?
eIF4H FP inh: 16; PERK inh: 2; PABP FP inh: inactive; eIF4E 4G PPI: -6; MLLE-PAM2 inh: -6

What do the screens show for `CC1CCN(C(=O)CCC(=O)Nc2nnc(C(F)(F)F)s2)CC1`?
eIF4H FP inh: -7; PABP FP inh: inactive; MLLE-PAM2 inh: 7

What do the screens show for `O=C(Cc1cccs1)NCc1ccncc1`?
eIF4H FP inh: -5; PERK inh: 3.0*; PABP FP inh: inactive; eIF4E 4G PPI: 1; MLLE-PAM2 inh: 8

Results for O=C(Cn1c(=O)n(Cc2ccco2)c(=O)c2c3c(sc21)CCCCC3)c1ccccc1 ?
eIF4H FP inh: 74*; PERK inh: 0; PABP FP inh: active; eIF4E 4G PPI: 3; MLLE-PAM2 inh: -16

Results for O=C1CCCC2=C1C(c1ccc(Br)cc1)c1c([nH]c(=S)[nH]c1=O)N2 (centres undefined) ?
eIF4H FP inh: 17; PERK inh: 2; PABP FP inh: inactive; eIF4E 4G PPI: 59*; MLLE-PAM2 inh: 11

What do the screens show for `O=C(NCCc1ccccc1)c1ccc2nc(-c3ccco3)c(-c3ccco3)nc2c1`?
eIF4H FP inh: 88*; PERK inh: 0; PABP FP inh: active; eIF4E 4G PPI: 18; MLLE-PAM2 inh: 16

Results for S=c1[nH]nc2ccc3ccccc3n12 ?
MLLE-PAM2 inh: 1

What do the screens show for `Cc1ccccc1SCC(=O)NC1CCOC1=O` (centres undefined)?
eIF4H FP inh: 4; PERK inh: 2; PABP FP inh: inactive; eIF4E 4G PPI: -1; MLLE-PAM2 inh: 40*

How did C(COC1CC2CC1C1C2CC2OC21)OC1CC2CC1C1C2CC2OC21 (centres undefined) do in these assays?
MLLE-PAM2 inh: -15

Results for Cn1c(C(=O)c2ccncc2)cc2ccccc21 ?
eIF4H FP inh: 9; PERK inh: 0; PABP FP inh: inactive; eIF4E 4G PPI: -1; MLLE-PAM2 inh: -1
